Legend:
Assay in all cases: phenotypically active (imaging signature differs from DMSO and reproducible) at any of 0.3-9 uM (binary (1 = active, 0 = inactive)); higher = active
Settings in all cases: treatment time: 24 h
A549-ACTB-RAB5A = tested on: A549-ACTB-RAB5A
How it was run: (§1)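 The reporter lines, fifteen in total and built by gene editing in A549, HepG2 and WPMY1 cells, used BFP for segmentation alongside GFP and RFP/FusionRed markers. Each was treated at 0.3, 1, 3 or 9 µM for 24 h in four wells and then imaged live, with live-cell features normalised to solvent control wells. Deviation meant ≥3 of 4 wells beyond the 95th percentile of control Euclidean distances; reproducibility meant a median replicate Pearson correlation above the 95th percentile of non-replicates. Only conditions meeting both were scored as phenotypically active.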

A549-CANX-COX4 = tested on: A549-CANX-COX4
How it was run: as §1

A549-GM130-SQSTM1 = tested on: A549-GM130-SQSTM1
How it was run: as §1

A549-TP53BP1-CLTA = tested on: A549-TP53BP1-CLTA
How it was run: as §1

A549-TUBA1B-RELA = tested on: A549-TUBA1B-RELA
How it was run: as §1

HepG2-ACTB-RAB5A = tested on: HepG2-ACTB-RAB5A
How it was run: as §1

HepG2-CANX-COX4 = tested on: HepG2-CANX-COX4
How it was run: as §1

HepG2-GM130-SQSTM1 = tested on: HepG2-GM130-SQSTM1
How it was run: as §1

HepG2-TP53BP1-CLTA = tested on: HepG2-TP53BP1-CLTA
How it was run: as §1

HepG2-TUBA1B-RELA = tested on: HepG2-TUBA1B-RELA
How it was run: as §1

WPMY1-ACTB-RAB5A = tested on: WPMY1-ACTB-RAB5A
How it was run: as §1

WPMY1-CANX-COX4 = tested on: WPMY1-CANX-COX4
How it was run: as §1

WPMY1-GM130-SQSTM1 = tested on: WPMY1-GM130-SQSTM1
How it was run: as §1

WPMY1-TP53BP1-CLTA = tested on: WPMY1-TP53BP1-CLTA
How it was run: as §1

WPMY1-TUBA1B-RELA = tested on: WPMY1-TUBA1B-RELA
How it was run: as §1

Measured: phenotypically active

COC(=O)c1sccc1S(=O)(=O)Nc1ccc(Nc2ccccc2)cc1OC
inactive: A549-ACTB-RAB5A 0 | A549-CANX-COX4 0 | A549-GM130-SQSTM1 0 | A549-TP53BP1-CLTA 0 | A549-TUBA1B-RELA 0 | HepG2-ACTB-RAB5A 0 | HepG2-CANX-COX4 0 | HepG2-GM130-SQSTM1 0 | HepG2-TP53BP1-CLTA 0 | HepG2-TUBA1B-RELA 0 | WPMY1-ACTB-RAB5A 0 | WPMY1-CANX-COX4 0 | WPMY1-GM130-SQSTM1 0 | WPMY1-TP53BP1-CLTA 0 | WPMY1-TUBA1B-RELA 0

COC(=O)C1CC23C=CCN4CCC5(c6ccccc6NC15[C@H]2C)C43 (stereo not given in full) [Vindolinine dichlorhydrate]
inactive: A549-ACTB-RAB5A 0 | A549-CANX-COX4 0 | A549-GM130-SQSTM1 0 | A549-TP53BP1-CLTA 0 | A549-TUBA1B-RELA 0 | HepG2-ACTB-RAB5A 0 | HepG2-CANX-COX4 0 | HepG2-GM130-SQSTM1 0 | HepG2-TP53BP1-CLTA 0 | HepG2-TUBA1B-RELA 0 | WPMY1-ACTB-RAB5A 0 | WPMY1-CANX-COX4 0 | WPMY1-GM130-SQSTM1 0 | WPMY1-TP53BP1-CLTA 0 | WPMY1-TUBA1B-RELA 0

NS(=O)(=O)c1cc2c(cc1Cl)NC(C1CC3C=CC1C3)NS2(=O)=O (stereo not given) [cyclothiazide]
inactive: A549-ACTB-RAB5A 0 | A549-CANX-COX4 0 | A549-GM130-SQSTM1 0 | A549-TP53BP1-CLTA 0 | A549-TUBA1B-RELA 0 | HepG2-ACTB-RAB5A 0 | HepG2-CANX-COX4 0 | HepG2-GM130-SQSTM1 0 | HepG2-TP53BP1-CLTA 0 | HepG2-TUBA1B-RELA 0 | WPMY1-ACTB-RAB5A 0 | WPMY1-CANX-COX4 0 | WPMY1-GM130-SQSTM1 0 | WPMY1-TP53BP1-CLTA 0 | WPMY1-TUBA1B-RELA 0

CN(C)CCC[C@@]1(c2ccc(F)cc2)OCc2cc(C#N)ccc21 [escitalopram]
inactive: A549-ACTB-RAB5A 0 | A549-CANX-COX4 0 | A549-GM130-SQSTM1 0 | A549-TP53BP1-CLTA 0 | A549-TUBA1B-RELA 0 | HepG2-ACTB-RAB5A 0 | HepG2-CANX-COX4 0 | HepG2-GM130-SQSTM1 0 | HepG2-TP53BP1-CLTA 0 | HepG2-TUBA1B-RELA 0 | WPMY1-ACTB-RAB5A 0 | WPMY1-CANX-COX4 0 | WPMY1-GM130-SQSTM1 0 | WPMY1-TP53BP1-CLTA 0 | WPMY1-TUBA1B-RELA 0

O=C(O)[C@H](Cc1c[nH]c2ccccc12)N1C(=O)c2ccccc2C1=O
inactive: A549-ACTB-RAB5A 0 | A549-CANX-COX4 0 | A549-GM130-SQSTM1 0 | A549-TP53BP1-CLTA 0 | A549-TUBA1B-RELA 0 | HepG2-ACTB-RAB5A 0 | HepG2-CANX-COX4 0 | HepG2-GM130-SQSTM1 0 | HepG2-TP53BP1-CLTA 0 | HepG2-TUBA1B-RELA 0 | WPMY1-ACTB-RAB5A 0 | WPMY1-CANX-COX4 0 | WPMY1-GM130-SQSTM1 0 | WPMY1-TP53BP1-CLTA 0 | WPMY1-TUBA1B-RELA 0

NC1=NCC2c3ccccc3Cc3ccccc3N12 (stereo not given) [epinastine]
inactive: A549-ACTB-RAB5A 0 | A549-CANX-COX4 0 | A549-GM130-SQSTM1 0 | A549-TP53BP1-CLTA 0 | A549-TUBA1B-RELA 0 | HepG2-ACTB-RAB5A 0 | HepG2-CANX-COX4 0 | HepG2-GM130-SQSTM1 0 | HepG2-TP53BP1-CLTA 0 | HepG2-TUBA1B-RELA 0 | WPMY1-ACTB-RAB5A 0 | WPMY1-CANX-COX4 0 | WPMY1-GM130-SQSTM1 0 | WPMY1-TP53BP1-CLTA 0 | WPMY1-TUBA1B-RELA 0

COc1ccc([C@@H]2Sc3ccccc3N(CCN(C)C)C(=O)[C@@H]2OC(C)=O)cc1 [diltiazem]
inactive: A549-ACTB-RAB5A 0 | A549-CANX-COX4 0 | A549-GM130-SQSTM1 0 | A549-TP53BP1-CLTA 0 | A549-TUBA1B-RELA 0 | HepG2-ACTB-RAB5A 0 | HepG2-CANX-COX4 0 | HepG2-GM130-SQSTM1 0 | HepG2-TP53BP1-CLTA 0 | HepG2-TUBA1B-RELA 0 | WPMY1-ACTB-RAB5A 0 | WPMY1-CANX-COX4 0 | WPMY1-GM130-SQSTM1 0 | WPMY1-TP53BP1-CLTA 0 | WPMY1-TUBA1B-RELA 0

CS(=O)(=O)OCCCCOS(C)(=O)=O [busulfan]
inactive: A549-ACTB-RAB5A 0 | A549-CANX-COX4 0 | A549-GM130-SQSTM1 0 | A549-TP53BP1-CLTA 0 | A549-TUBA1B-RELA 0 | HepG2-ACTB-RAB5A 0 | HepG2-CANX-COX4 0 | HepG2-GM130-SQSTM1 0 | HepG2-TP53BP1-CLTA 0 | HepG2-TUBA1B-RELA 0 | WPMY1-ACTB-RAB5A 0 | WPMY1-CANX-COX4 0 | WPMY1-GM130-SQSTM1 0 | WPMY1-TP53BP1-CLTA 0 | WPMY1-TUBA1B-RELA 0

Cn1cnc2c(NCc3ccccc3)nc(NCCO)nc21 [Olomoucine]
inactive: A549-ACTB-RAB5A 0 | A549-CANX-COX4 0 | A549-GM130-SQSTM1 0 | A549-TP53BP1-CLTA 0 | A549-TUBA1B-RELA 0 | HepG2-ACTB-RAB5A 0 | HepG2-CANX-COX4 0 | HepG2-GM130-SQSTM1 0 | HepG2-TP53BP1-CLTA 0 | HepG2-TUBA1B-RELA 0 | WPMY1-ACTB-RAB5A 0 | WPMY1-CANX-COX4 0 | WPMY1-GM130-SQSTM1 0 | WPMY1-TP53BP1-CLTA 0 | WPMY1-TUBA1B-RELA 0

OC(CCN1CCCCC1)(c1ccccc1)C1CC2C=CC1C2 (stereo not given) [biperiden]
inactive: A549-ACTB-RAB5A 0 | A549-CANX-COX4 0 | A549-GM130-SQSTM1 0 | A549-TP53BP1-CLTA 0 | A549-TUBA1B-RELA 0 | HepG2-ACTB-RAB5A 0 | HepG2-CANX-COX4 0 | HepG2-GM130-SQSTM1 0 | HepG2-TP53BP1-CLTA 0 | HepG2-TUBA1B-RELA 0 | WPMY1-ACTB-RAB5A 0 | WPMY1-CANX-COX4 0 | WPMY1-GM130-SQSTM1 0 | WPMY1-TP53BP1-CLTA 0 | WPMY1-TUBA1B-RELA 0

CCCC(=O)O [Sodium butyrate]
inactive: A549-ACTB-RAB5A 0 | A549-CANX-COX4 0 | A549-GM130-SQSTM1 0 | A549-TP53BP1-CLTA 0 | A549-TUBA1B-RELA 0 | HepG2-ACTB-RAB5A 0 | HepG2-CANX-COX4 0 | HepG2-GM130-SQSTM1 0 | HepG2-TP53BP1-CLTA 0 | HepG2-TUBA1B-RELA 0 | WPMY1-ACTB-RAB5A 0 | WPMY1-CANX-COX4 0 | WPMY1-GM130-SQSTM1 0 | WPMY1-TP53BP1-CLTA 0 | WPMY1-TUBA1B-RELA 0

S=P(N1CC1)(N1CC1)N1CC1 [thiotepa]
inactive: A549-ACTB-RAB5A 0 | A549-CANX-COX4 0 | A549-GM130-SQSTM1 0 | A549-TP53BP1-CLTA 0 | A549-TUBA1B-RELA 0 | HepG2-ACTB-RAB5A 0 | HepG2-CANX-COX4 0 | HepG2-GM130-SQSTM1 0 | HepG2-TP53BP1-CLTA 0 | HepG2-TUBA1B-RELA 0 | WPMY1-ACTB-RAB5A 0 | WPMY1-CANX-COX4 0 | WPMY1-GM130-SQSTM1 0 | WPMY1-TP53BP1-CLTA 0 | WPMY1-TUBA1B-RELA 0

Source: the supplement of paper PMC7411054
